Activity calls are given as the source filed them. The calls were made as follows: active = hit-call score of the fitted dose curve at least 0.9, where 1 is the maximum; inactive = score below 0.9.
What was measured:
[1] = APR_HepG2_CellCycleArrest_24hr: Apredica 24-hour HepG2 Assay for Cell Cycle Arrest (AID 2282905); conditions: imaging, actives raise or lower the signal;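 also: cell cycle arrest scored as ratio of 2N to 4N nuclear DNA content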
In short: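 Compounds at 0.39–200 uM (0.5% DMSO) for 24 h, then fixed and Hoechst 33342 stained. Cell-cycle analysis of nuclear DNA content by high-content imaging, fitted bidirectionally versus DMSO.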

[2] = APR_HepG2_NuclearSize_24hr: Apredica 24-hour HepG2 Assay for Nuclear Size (AID 2282907); conditions: high-content imaging, actives raise or lower the signal
In short: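 HepG2 cells exposed 24 h to compounds at 0.39–200 uM (0.5% DMSO), fixed, Hoechst 33342 stained and imaged at 20x; nuclear diameter measured by automated image analysis, fitted bidirectionally against DMSO controls.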

[3] = APR_HepG2_CellLoss_24hr: Apredica 24-hour HepG2 Assay for Cell Loss (AID 2282908); conditions: high-content imaging;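 as to AC50: fit in both directions so a hit may be cell loss or gain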
In short: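 HepG2 cells exposed 24 hr to 0.39–200 uM compound in duplicate at 0.5% v/v final DMSO. Cells fixed in 3.7% formaldehyde and Hoechst 33342-stained. Cell number came from nuclear imaging at 20x. Bidirectional fit versus DMSO.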

[4] = APR_HepG2_MitoticArrest_24hr: Apredica 24-hour HepG2 Assay for Mitotic Arrest (AID 2282910); conditions: high-content imaging, actives raise or lower the signal
In short: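 HepG2 cells, 24 h exposure at 0.39-200 uM (10 concentrations, duplicate, 0.5% DMSO). Fixed, stained for phospho-histone H3 with Hoechst; imaged by high-content microscopy, bidirectional fit versus DMSO.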

[5] = APR_HepG2_MitoMembPot_24hr: Apredica 24-hour HepG2 Assay for Mitochondrial Membrane Potential (AID 2282911); conditions: imaging, actives raise or lower the signal
In short: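 Human hepatoma HepG2 cultures received ten compound concentrations up to 200 uM for 24 hr. Membrane-potential dye signal, captured by automated fluorescence microscopy, was scored for gain or loss against DMSO controls.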

[6] = APR_HepG2_MitoMass_24hr: Apredica 24-hour HepG2 Assay for Mitochondrial Mass (AID 2282912); conditions: high-content imaging, actives raise or lower the signal
In short: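 HepG2 cells exposed 24 hr to 0.39–200 uM compound, 0.5% v/v DMSO, in duplicate. Stained before fixation with 250 nM MitoTracker Red CMXRos for 30 min, then imaged at 20x with Hoechst nuclei. Fitted in both directions against DMSO.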

[7] = APR_HepG2_p53Act_24hr: Apredica 24-hour HepG2 Assay for p53 Activation (AID 2282913); conditions: high-content imaging, actives raise or lower the signal;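 also: p53 protein immunofluorescence averaged per cell in HepG2 with Hoechst nuclei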
In short: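 Automated fluorescence imaging quantifies p53 immunostaining in HepG2 cells after a 24 hr exposure (0.39–200 uM, duplicate, 0.5% DMSO). Nuclei are located by Hoechst 33342 staining.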

[8] = APR_HepG2_CellCycleArrest_72hr: Apredica 72-hour HepG2 Assay for Cell Cycle Arrest (AID 2282914); conditions: high-content imaging, actives raise or lower the signal
In short: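 Cell cycle arrest in HepG2 was scored from nuclear DNA content after 72 hr compound treatment (0.39–200 uM). Activity, either gain or loss, was fitted against the DMSO baseline.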

[9] = APR_HepG2_CellLoss_72hr: Apredica 72-hour HepG2 Assay for Cell Loss (AID 2282915); conditions: high-content imaging
In short: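 HepG2 cells exposed 72 h to compound at 0.39–200 uM (10 concentrations, duplicate) in 0.5% DMSO. Fixed with 3.7% formaldehyde and Hoechst 33342-stained. Imaged at 20x; nuclear count gives cell number, fitted bidirectionally versus DMSO.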

[10] = APR_HepG2_MitoticArrest_72hr: Apredica 72-hour HepG2 Assay for Mitotic Arrest (AID 2282918); conditions: high-content imaging, actives raise or lower the signal
In short: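 Mitotic arrest in HepG2 is scored from phospho-histone H3 staining after 72 hr dosing across 0.39–200 uM, with DMSO at 0.5% v/v. Nuclei are identified by Hoechst 33342 and fluorescence intensity is quantified per cell.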

[11] = APR_HepG2_MicrotubuleCSK_72hr: Apredica 72-hour HepG2 Assay for Microtubule CSK Stabilty (AID 2282919); conditions: HepG2 microtubule cytoskeleton, high-content imaging, actives raise or lower the signal
In short: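 HepG2 cells were exposed 72 hr to compound at 0.39–200 uM in duplicate (0.5% DMSO final), then fixed and permeabilized. Alpha-tubulin immunofluorescence was imaged by high-content microscopy, with bidirectional fitting against DMSO and taxol as positive control.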

[12] = APR_HepG2_P-H2AX_24hr: Apredica 24-hour HepG2 Assay for H2AX Phosphorylation (AID 2282920); conditions: high-content imaging, actives raise or lower the signal
In short: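 Signal comes from a FITC-labeled secondary detecting phospho-histone H2A.x in fixed HepG2 cells, quantified by automated imaging at 20x. Dosing ran 24 hr across 0.39–200 uM with 0.5% v/v DMSO.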

[13] = APR_HepG2_StressKinase_72hr: Apredica 72-hour HepG2 Assay for Stress Kinase (AID 2282921); conditions: HepG2 stress kinase (phospho-c-Jun) imaging, actives raise or lower the signal
In short: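 HepG2 cells treated 72 hr with 0.39–200 uM compound, 0.5% v/v DMSO, duplicate wells. After formaldehyde fixation and Triton permeabilization, stained with anti-phospho-c-Jun (1:500) and Cy3 secondary, imaged at 20x. Fitted in both directions against DMSO.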

[14] = APR_HepG2_StressKinase_24hr: Apredica 24-hour HepG2 Assay for Stress Kinase (AID 2282922); conditions: HepG2 stress kinase (phospho-c-Jun) imaging, actives raise or lower the signal
In short: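 HepG2 cells exposed 24 h to 0.39–200 uM compound in duplicate (0.5% v/v DMSO final). Cells fixed in 3.7% formaldehyde, permeabilized and immunostained for phospho-c-Jun; read by high-content fluorescence imaging, fitted bidirectionally against DMSO.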

[15] = APR_HepG2_p53Act_72hr: Apredica 72-hour HepG2 Assay for p53 Activation (AID 2282923); conditions: high-content imaging, actives raise or lower the signal;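 also: average cellular p53 protein immunofluorescence intensity in HepG2 cells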
In short: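 HepG2 cells exposed 72 h to 0.39–200 uM in 0.5% DMSO, duplicates. Fixed, permeabilized cells immunostained for p53 (Cy5) with Hoechst; imaged at 20x, fluorescence analyzed bidirectionally against DMSO.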

[16] = APR_HepG2_NuclearSize_72hr: Apredica 72-hour HepG2 Assay for Nuclear Size (AID 2282925); conditions: high-content imaging, actives raise or lower the signal
In short: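 HepG2 cells dosed 72 h at 0.39–200 uM (10 concentrations, duplicate) in 0.5% v/v DMSO final. Fixed, Hoechst 33342-stained nuclei imaged; nuclear diameter measured by automated image analysis. Bidirectional fit versus DMSO.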

[17] = APR_HepG2_MitoMembPot_72hr: Apredica 72-hour HepG2 Assay for Mitochondrial Membrane Potential (AID 2282917); conditions: imaging, actives raise or lower the signal
In short: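 HepG2 cells dosed 72 hr with compound at 0.39–200 uM in duplicate, 0.5% v/v DMSO final. Mitochondria stained with 250 nM MitoTracker Red CMXRos for 30 min before formaldehyde fixation, imaged by high-content fluorescence; bidirectional fit versus DMSO.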

[18] = APR_HepG2_MitoMass_72hr: Apredica 72-hour HepG2 Assay for Mitochondrial Mass (AID 2282924); conditions: high-content imaging, actives raise or lower the signal;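 also: MitoTracker Red CMXRos stain intensity per cell imaged as mitochondrial mass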
In short: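 HepG2 cells dosed 72 hr at 0.39–200 uM (0.5% DMSO), in duplicate. MitoTracker Red CMXRos 250 nM loaded 30 min before formaldehyde fixation; high-content fluorescence imaging, bidirectional fit versus DMSO.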

[19] = APR_HepG2_P-H2AX_72hr: Apredica 72-hour HepG2 Assay for H2AX Phosphorylation (AID 2282916); conditions: imaging, actives raise or lower the signal;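 also: phospho-histone H2A.x immunostain intensity per cell marking DNA damage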
In short: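 HepG2 cells treated 72 h at 0.39–200 uM, 0.5% DMSO final, duplicates. Formaldehyde-fixed, Triton-permeabilised, immunostained for phospho-H2A.x with Hoechst; fluorescence imaged at 20x, bidirectional fit versus DMSO.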

Measured: AC50

COc1ccc2sc(C(=O)Nc3nnn[nH]3)c(OC(C)C)c2c1
active: [9] 39.9 µM
not listed: [17] | [18] | [19]
inactive: all other assays above

C1=CCCC=CCCC=CCC1
not listed: [13] | [19]
inactive: all other assays above

CC(C)CC(C)(O)C#CC(C)(O)CC(C)C (stereo unspecified)
not listed: [13] | [18]
inactive: all other assays above

CCOC(=O)c1ccc(C2CCC(NC[C@H](O)COc3ccc(O)c(NS(C)(=O)=O)c3)CC2)cc1 (stereo partly specified)
inactive: [1] | [2] | [8] | [13] | [18]
active: [3] 32.3 µM | [4] 27.5 µM | [5] 86.9 µM | [6] 28.1 µM | [7] 26.2 µM | [9] 25 µM | [10] 20.3 µM | [11] 41.9 µM | [12] 40 µM | [14] 28.3 µM | [15] 14.5 µM | [16] 22.7 µM

C=CCCCCCCCCC(=O)O
not listed: [13] | [17]
inactive: all other assays above

O=C(O)c1cccc(N(Cc2cccnc2)c2ccc(OC(F)F)c(OC(F)F)c2)c1
active: [3] 43.6 µM | [4] 10.4 µM | [5] 0.0349 µM | [6] 13.3 µM | [7] 5.63 µM | [9] 23.5 µM | [10] 4.04 µM | [12] 30.8 µM | [13] 15.4 µM | [15] 4.01 µM | [16] 17.4 µM
inactive: [1] | [2] | [8] | [11] | [14] | [18]
